Source: PubChem BioAssay (NCATS)
Where “and” joins values, the source holds several entries; their conditions need not be identical. Equal entries are not always repeated. Results filed as inconclusive are left out. A call without a number means that no potency is given here. A structure can be active in one record and inactive in another. Calls of active or inactive are those of the source. Calls follow the shape of the dose curve; as a rule, active = well fitted curve in the direction sought with a large enough effect; inconclusive = small, poorly fitted or top-dose-only effect, or another doubt; inactive = no such curve, though single readings can be large; an effect the other way counts as inactive or inconclusive.

How the values were obtained:
[1] = Viability qHTS for spleen associated tyrosine kinase inhibitor (SYKi) naive MV4-11 cells (AID 1963823); also: nearly all actives have a fitted effect of over 40% in size
Summary of the method: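 Viability of MV4-11 AML cells lacking prior SYK inhibitor exposure is scored by CellTiter-Glo luminescence following 72 hr compound incubation at 37 C, 5% CO2, seeded at 500 cells per well.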

[2] = Viability qHTS for spleen associated tyrosine kinase inhibitor (SYKi) drug resistant MV4-11 cells (AID 1963824); also: nearly all actives have a fitted effect of over 35% in size
Summary of the method: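 CellTiter-Glo luminescence, read 10 min after reagent addition, reports viability after a 72 hr compound exposure. Cells are an MV4-11 line made resistant to SYK inhibition, seeded at 500 per well onto compound-containing plates.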

[3] = Quantitative highthroughput screen to assess conditional lethalithy of NOMO1 cells grown in RPMI1640 with untreated serum (RPMI+s) (AID 1963876); also: nearly all actives have a fitted effect of over 35% in size
Summary of the method: (§1)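 Each medium arm—HPLM with 10% dialyzed FBS, or RPMI1640 with 5 mM glucose and 10% untreated or dialyzed FBS—was screened against an 11-point, 3-fold compound titration for 48 h at 37 °C, with CellTiter-Glo luminescence as endpoint.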

[4] = Quantitative highthroughput screen to assess conditional lethalithy of NOMO1 cells grown in Human Plasma-Like Medium with dialyzed fetal bovine serum (HPLM+ds) (AID 1963878); also: nearly all actives have a fitted effect of over 35% in size
Summary of the method: as §1

[5] = Quantitative highthroughput screen to assess conditional lethalithy of P12 Ichikawa cells grown in Human Plasma-Like Medium with dialyzed fetal bovine serum (HPLM+ds) (AID 1963879); details: Potency: viability; also: nearly all actives have a fitted effect of over 35% in size; as to Viability: series mostly up to about 46 µM
Summary of the method: as §1

[6] = Quantitative highthroughput screen to assess conditional lethalithy of P12 Ichikawa cells grown in RPMI1640 with dialyzed fetal bovine serum (RPMI+ds) (AID 1963880); details: Potency: P12-Ichikawa viability; also: nearly all actives have a fitted effect of over 35% in size
Summary of the method: as §1

[7] = Quantitative highthroughput screen to assess conditional lethalithy of P12 Ichikawa cells grown in RPMI1640 with untreated serum (RPMI+s) (AID 1963881); details: Potency: viability; also: nearly all actives have a fitted effect of over 35% in size; as to Viability: series mostly up to about 46 µM
Summary of the method: as §1

[8] = Quantitative highthroughput screen to assess conditional lethalithy of SEM cells grown in Human Plasma-Like Medium with dialyzed fetal bovine serum (HPLM+ds) (AID 1963882); also: nearly all actives have a fitted effect of over 35% in size; as to Viability: series mostly up to about 46 µM
Summary of the method: as §1

[9] = Quantitative highthroughput screen to assess conditional lethalithy of SEM cells grown in RPMI1640 with unreated serum (RPMI+s) (AID 1963883); also: nearly all actives have a fitted effect of over 35% in size
Summary of the method: as §1

[10] = Quantitative highthroughput screen to assess conditional lethalithy of SEM cells grown in RPMI1640 with dialyzed fetal bovine serum (RPMI+ds) (AID 1963884); also: nearly all actives have a fitted effect of over 35% in size; as to Viability: series mostly up to about 46 µM
Summary of the method: as §1

[11] = Cellular viability qHTS for adrenocortical cancer (ACC) cell line SW-13 (AID 1963989); details: SW-13 ACC cells viability, CellTiter-Glo, 48 h; activity (max response): stronger effect = lower value; also: nearly all actives have a fitted effect of over 65% in size;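 as to activity (max response): cells grown in serum-free medium with ITS supplement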
Summary of the method: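 48 h treatment, SW-13 in ITS/DMEM serum-free; doses up to 46 uM; readout CellTiter-Glo luminescence; curve fit four-parameter logistic.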

[12] = Cellular viability qHTS for adrenocortical cancer (ACC) cell line NCI-H295R (AID 1963990); also: nearly all actives have a fitted effect of over 60% in size
Summary of the method: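 Compound titrations (up to 46 uM final) are applied to NCI-H295R cultures for 48 h at 37C. Viable cell number is estimated by CellTiter-Glo signal, normalised to DMSO and doxorubicin controls.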

[13] = Quantitative highthroughput screen to assess conditional lethalithy of NOMO1 cells grown in RPMI1640 with dialyzed fetal bovine serum (RPMI+ds) (AID 1963877); also: nearly all actives have a fitted effect of over 30% in size; as to Viability: series mostly up to about 46 µM
Summary of the method: as §1
Potency is read from the fitted curve at half-maximal effect.

## COc1ccc(C[C@@H](C)[C@@H](C)Cc2ccc(OC)c(OC)c2)cc1OC
[1]
  Potency: 6.61 µM (active)
[2]
  Potency: 11.8 µM (active)
[3]
  Potency: 2.35 µM (active)
[4]
  Potency: 0.833 µM (active)
[5]
  Potency: 2.35 µM (active)
[6]
  Potency: 2.35 µM (active)
[7]
  Potency: 2.35 µM (active)
[8]
  Potency: 2.64 µM (active)
[9]
  Potency: 2.64 µM (active)
[10]
  Potency: 2.64 µM (active)
[11]
  activity (max response): -32.2% (inactive)
[12]
  Potency: inactive

## COc1ccc2c(Oc3ccc(NC(=O)c4c(C)n(CC(C)(C)O)n(-c5ccccc5)c4=O)nc3)ccnc2c1
[1]
  Potency: 0.166 µM (active)
[2]
  Potency: 0.332 µM (active)
[3]
  Potency: inactive
[13]
  Potency: inactive
[11]
  activity (max response): -3.94% (inactive)
[12]
  Potency: inactive

## Cc1cnc(-c2cnc(NCCNc3ccc(C#N)cn3)nc2-c2ccc(Cl)cc2Cl)[nH]1
[1]
  Potency: 14.6 µM (active)
[2]
  Potency: 13 µM (active)
[3]
  Potency: inactive
[13]
  Potency: inactive
[11]
  activity (max response): 4.03% (inactive)
[12]
  Potency: inactive

## COc1c(Cl)cc2c([nH]c3cnccc32)c1NC(=O)c1cccnc1C
[1]
  Potency: 20.9 µM (active)
[2]
  Potency: 18.6 µM (active) and 20.6 µM (active)
[3]
  Potency: inactive
[4]
  Potency: inactive
[5]
  Potency: inactive
[6]
  Potency: inactive
[7]
  Potency: inactive
[8]
  Potency: inactive
[10]
  Potency: inactive
[11]
  activity (max response): -4.78% (inactive)
[12]
  Potency: inactive

## NC(CO)(CO)CCc1ccc(Sc2cccc(OCc3ccccc3)c2)cc1Cl
[1]
  Potency: 7.42 µM (active)
[2]
  Potency: 3.72 µM (active)
[3]
  Potency: 13.2 µM (active)
[4]
  Potency: 7.43 µM (active)
[5]
  Potency: 7.43 µM (active)
[6]
  Potency: 14.8 µM (active)
[7]
  Potency: 10.5 µM (active)
[12]
  Potency: 3.98 µM (active)

## CN(C)c1ccc(-c2nc3ncc(Cl)c(N4CCN(CC(=O)Nc5nccs5)CC4)c3[nH]2)cc1
[1]
  Potency: 0.257 µM (active)
[2]
  Potency: 0.645 µM (active)
[3]
  Potency: inactive
[4]
  Potency: 18.7 µM (active)
[5]
  Potency: inactive
[6]
  Potency: inactive
[7]
  Potency: inactive
[11]
  activity (max response): -12.9% (inactive)
[12]
  Potency: inactive

## O=c1c(O)c(-c2ccc(O)c(O)c2)oc2cc(O)cc(O)c12
[1]
  Potency: 23.7 µM (active) and inactive
[2]
  Potency: inactive and 16.4 µM (active)
[3]
  Potency: inactive
[13]
  Potency: inactive
[7]
  Potency: inactive
[8]
  Potency: inactive
[11]
  activity (max response): -23.2% (inactive) and 14.3% (inactive)
[12]
  Potency: inactive

## CN(C)c1ccc(C2Nc3ccc4ccccc4c3C3=C2C(=O)CC(C)(C)C3)cc1Br (centres undefined)
[1]
  Potency: inactive
[2]
  Potency: 14.8 µM (active)
[3]
  Potency: inactive
[4]
  Potency: inactive
[5]
  Potency: inactive
[6]
  Potency: inactive
[7]
  Potency: inactive
[8]
  Potency: inactive
[9]
  Potency: inactive
[10]
  Potency: inactive
[11]
  activity (max response): -5.19% (inactive)
[12]
  Potency: inactive

## CCCCCCNC(=O)n1cc(F)c(=O)[nH]c1=O
[1]
  Potency: 1.05 µM (active)
[2]
  Potency: 0.934 µM (active)
[3]
  Potency: inactive
[13]
  Potency: 9.35 µM (active)
[8]
  Potency: inactive
[9]
  Potency: 16.6 µM (active)
[11]
  activity (max response): 8.7% (inactive) and -4.78% (inactive)
[12]
  Potency: inactive

## CC1=C[C@@H]2[C@@H]([C@@H](O)C[C@@]3(C)[C@H]2C[C@@H](C)[C@]3(O)C(=O)CO)[C@@]2(C)Cc3cnn(-c4ccccc4)c3C=C12
[1]
  Potency: 0.731 µM (active)
[2]
  Potency: 1.03 µM (active)
[3]
  Potency: inactive
[13]
  Potency: inactive
[8]
  Potency: 0.0372 µM (active)
[12]
  Potency: 8.91 µM (active)

## Cc1ccccc1N1C(=O)c2cc(S(N)(=O)=O)c(Cl)cc2NC1C (centres undefined)
[1]
  Potency: inactive
[2]
  Potency: inactive
[3]
  Potency: inactive
[4]
  Potency: inactive
[5]
  Potency: inactive
[6]
  Potency: inactive
[7]
  Potency: inactive
[8]
  Potency: inactive
[9]
  Potency: inactive
[10]
  Potency: inactive
[11]
  activity (max response): 17.3% (inactive)
[12]
  Potency: inactive

## c1coc(CNc2ncnc3nc[nH]c23)c1
[1]
  Potency: inactive
[2]
  Potency: 18.6 µM (active)
[3]
  Potency: inactive
[4]
  Potency: inactive
[5]
  Potency: inactive
[6]
  Potency: inactive
[7]
  Potency: inactive
[8]
  Potency: inactive
[9]
  Potency: inactive
[10]
  Potency: inactive
[11]
  activity (max response): -0.681% (inactive)

## O=C(O)CCCc1c[nH]c2ccccc12
[1]
  Potency: inactive
[2]
  Potency: inactive
[3]
  Potency: inactive
[4]
  Potency: inactive
[6]
  Potency: inactive
[7]
  Potency: inactive
[8]
  Potency: inactive
[9]
  Potency: inactive
[10]
  Potency: inactive
[12]
  Potency: inactive

## CC1(CN2CCC(n3c(=O)[nH]c4ccccc43)CC2)OCc2ccccc2-n2cccc21 (centres undefined)
[1]
  Potency: 16.6 µM (active)
[2]
  Potency: 21.1 µM (active) and 10.3 µM (active) and 14.8 µM (active)
[3]
  Potency: inactive
[4]
  Potency: inactive
[6]
  Potency: inactive
[7]
  Potency: inactive
[9]
  Potency: inactive
[10]
  Potency: inactive
[11]
  Potency: 20.6 µM (active) and 25.1 µM (active)
[12]
  Potency: 23.1 µM (active)

## COc1ccccc1OCCNCC(O)COc1cccc2[nH]c3ccccc3c12 (centres undefined)
[1]
  Potency: 13.3 µM (active)
[2]
  Potency: 11.9 µM (active)
[3]
  Potency: inactive
[4]
  Potency: inactive
[5]
  Potency: inactive
[6]
  Potency: inactive
[8]
  Potency: inactive
[9]
  Potency: inactive

## COc1ccc(C(=O)CC(=O)c2ccc(C(C)(C)C)cc2)cc1
[1]
  Potency: inactive and 14.8 µM (active)
[2]
  Potency: inactive and 16.6 µM (active)
[3]
  Potency: inactive
[4]
  Potency: inactive
[5]
  Potency: inactive
[6]
  Potency: inactive
[7]
  Potency: inactive
[9]
  Potency: inactive
[10]
  Potency: inactive
[11]
  activity (max response): 8.41% (inactive) and -10.7% (inactive)
[12]
  Potency: inactive

## Cc1cnc(Nc2ccc(OCCN3CCCC3)cc2)nc1Nc1cccc(S(=O)(=O)NC(C)(C)C)c1
[1]
  Potency: 146 nM (active) and 186 nM (active)
[2]
  Potency: 366 nM (active) and 417 nM (active)
[3]
  Potency: inactive
[4]
  Potency: inactive
[5]
  Potency: inactive
[6]
  Potency: inactive
[7]
  Potency: inactive
[8]
  Potency: 10.5 µM (active)
[9]
  Potency: inactive
[11]
  Potency: 12.6 µM (active)
[12]
  Potency: 10 µM (active)
